Growth data for nine compounds are collected here from PubChem BioAssay (NCI).

This is part of a sample that, as a whole, favours compounds with a hit. Of some 83,000 tested, about 20% had one in any assay.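 Percent growth is the endpoint: 0 to 100 indicates growth inhibition (40 means 60% inhibition), 0 means no net growth, and negative values indicate cell death.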 Unmarked numbers belong to inactive results. Activity calls are given as the source filed them. How the source made its calls: active means growth percent below 10; inactive means the rest.

Common to all, as to test: NCI-60 one-dose screen, 48 h (100 = growth as untreated, 0 = no growth, -100 = all killed)
One assay has as its system A549/ATCC NSCLC. As to conditions: 10 µM unless noted.
Another assay relates to COLO 205 colon. As to conditions: 10 µM.
The test system of a further assay is MALME-3M melanoma. The settings on record: 10 µM unless noted.
A further assay relates to RXF 393 renal. As to conditions: 10 µM unless noted.
For the next assay, the system named is UACC-257 melanoma. As to conditions: 10 µM unless noted.
For a further assay, the system named is HT29 colon. The settings on record: 10 µM unless noted.
A further assay relates to U251 CNS. As to conditions: 10 µM unless noted.
Another assay has as its system SK-MEL-2 melanoma. The settings on record: 10 µM unless noted.
The test system of the next assay is SN12C renal. As to conditions: 10 µM unless noted.
For a further assay, the system named is UO-31 renal. The settings on record: 10 µM unless noted.
The next assay deals with CAKI-1 renal. As to conditions: 10 µM unless noted.
The next assay has as its system A498 renal. The settings on record: 10 µM unless noted.
The next assay concerns HL-60(TB) leukemia. As to conditions: 10 µM unless noted.
A further assay concerns OVCAR-8 ovarian. As to conditions: 10 µM unless noted.
In a further assay the test system is OVCAR-4 ovarian. As to conditions: 10 µM unless noted.
The next assay relates to SK-OV-3 ovarian. As to conditions: 10 µM unless noted.
Another assay relates to HS 578T breast. The settings on record: 10 µM unless noted.
The subject of the next assay is T-47D breast. The settings on record: 10 µM unless noted.
A further assay has as its system BT-549 breast. As to conditions: 10 µM.
The next assay deals with MDA-MB-435 melanoma. As to conditions: 10 µM unless noted.

For the compound `CC1COC(=O)C1` (stereo not drawn), the growth in the assay on A549/ATCC NSCLC was 101%; in the assay with COLO 205 colon, 102%; with MALME-3M melanoma, 98.2%; in the assay with RXF 393 renal it was 103%; in the assay on UACC-257 melanoma, 104%; in the assay on HT29 colon, 98.2%. For the same compound, the growth in the assay on U251 CNS is 102%; with SK-MEL-2 melanoma, 99.3%; in the assay on SN12C renal, 98.4%; in the assay on UO-31 renal, 90.4%; in the assay with CAKI-1 renal it was 96.1%; in the assay with A498 renal, 89.2%. The growth in the assay on HL-60(TB) leukemia was 105%; in the assay on OVCAR-8 ovarian it was 104%; in the assay with OVCAR-4 ovarian, 109%; in the assay with SK-OV-3 ovarian it was 96.1%; with HS 578T breast it was 99.2%; with T-47D breast, 95.5%. Further, the growth in the assay on BT-549 breast and with MDA-MB-435 melanoma was 102% in each case.
With `CC[CH2][Pb]([CH2]CC)([CH2]CC)[O]C(=O)C(F)(F)F`, the growth in the assay on COLO 205 colon is -72.5% (active); in the assay on MALME-3M melanoma, -89.2% (active); with RXF 393 renal it was -73.9% (active); in the assay on HT29 colon, -61.5% (active); with U251 CNS, -87.4% (active); in the assay with SK-MEL-2 melanoma, -87.7% (active). The growth in the assay on SN12C renal is -79.3% (active); in the assay on UO-31 renal, -100% (active); in the assay on CAKI-1 renal, -95.2% (active); in the assay on A498 renal, -97.6% (active); with HL-60(TB) leukemia it was -29.7% (active); with OVCAR-8 ovarian it was -69.4% (active). In addition, the growth with OVCAR-4 ovarian was -97.4% (active); in the assay on SK-OV-3 ovarian, -74.6% (active); in the assay with HS 578T breast it was -10.4% (active); with T-47D breast it was -68.1% (active); in the assay with BT-549 breast, -95.3% (active); with MDA-MB-435 melanoma it was -97.1% (active).
For the compound `O=C(N/N=C/c1ccc(N(CCCl)CCCl)cc1)c1cc(=O)[nH]c(=O)[nH]1`, the growth in the assay with A549/ATCC NSCLC is 106%; in the assay with MALME-3M melanoma, 101%; in the assay with RXF 393 renal, 95.2%; with UACC-257 melanoma, 101%; with HT29 colon it was 101%; in the assay with U251 CNS, 98.2%. Besides, the growth in the assay with SK-MEL-2 melanoma was 109%; in the assay on UO-31 renal, 71.7%; with CAKI-1 renal, 53.2%; in the assay on A498 renal, 93.7%; with OVCAR-8 ovarian, 93.5%; with OVCAR-4 ovarian, 109%. Moreover, the growth in the assay with HS 578T breast is 105%; with BT-549 breast, 96.8%; in the assay with MDA-MB-435 melanoma, 116%.
As to `CCC(CC)(c1ccccc1)C(OC(N)=O)c1ccccc1` (stereo not drawn), the growth in the assay on A549/ATCC NSCLC was 76%; with COLO 205 colon, 86.7%; in the assay on UACC-257 melanoma it was 85.8%; in the assay on HT29 colon, 87.7%; with U251 CNS, 82.1%; in the assay on SK-MEL-2 melanoma, 79.2%. The growth in the assay with SN12C renal is 81.8%; with UO-31 renal, 71.4%; in the assay with CAKI-1 renal, 60.7%; in the assay on A498 renal it was 79.2%; with HL-60(TB) leukemia, 96.1%; with OVCAR-8 ovarian, 92.5%. Further, the growth in the assay with OVCAR-4 ovarian is 83.7%; with SK-OV-3 ovarian, 66.5%; in the assay with HS 578T breast, 88.2%; in the assay with T-47D breast, 82.2%; in the assay with BT-549 breast, 110%; in the assay with MDA-MB-435 melanoma, 50.6%.
Consider `Cc1cc(NC(=O)/C=C/c2ccc([N+](=O)[O-])cc2)ccc1S(=O)(=O)F`, for which the growth in the assay on A549/ATCC NSCLC was 98.8%; in the assay with COLO 205 colon it was 102%; in the assay with MALME-3M melanoma it was 103%; in the assay with RXF 393 renal it was 119%; in the assay on UACC-257 melanoma it was 97.4%; in the assay on HT29 colon it was 99.7%. The growth was 102% with U251 CNS; 107% in the assay on SK-MEL-2 melanoma; 92.4% in the assay with SN12C renal; 71.8% in the assay with UO-31 renal; 114% with CAKI-1 renal; 98.7% in the assay with A498 renal. The growth in the assay with HL-60(TB) leukemia was 98.5%; in the assay on OVCAR-8 ovarian, 98.6%; with OVCAR-4 ovarian, 103%; with SK-OV-3 ovarian it was 99.9%; with T-47D breast, 87.6%; in the assay on BT-549 breast, 106%. The growth in the assay with MDA-MB-435 melanoma is 99.7%.
In the case of `CNC(=O)Oc1cccc(OC)c1`, the growth in the assay with A549/ATCC NSCLC is 106%; in the assay with COLO 205 colon, 119%; in the assay on MALME-3M melanoma it was 115%; in the assay on RXF 393 renal, 111%; with UACC-257 melanoma, 112%; in the assay on HT29 colon, 103%. Further, the growth with U251 CNS is 110%; with SK-MEL-2 melanoma, 89.8%; in the assay with SN12C renal, 93.3%; with UO-31 renal, 97.5%; in the assay on CAKI-1 renal, 86.1%; in the assay with A498 renal, 87.8%. Besides, the growth in the assay with OVCAR-8 ovarian was 108%; in the assay on OVCAR-4 ovarian it was 105%; in the assay on SK-OV-3 ovarian, 118%; with HS 578T breast it was 109%; with T-47D breast it was 108%; with BT-549 breast it was 103%. Also, in the assay on MDA-MB-435 melanoma, the growth is 95.5%.
In the case of `CC(=O)O[C@H]1CCC2C3CCC4=C/C(=N/O)CCC4(C)C3CCC21C` (stereo partly drawn), the growth in the assay on A549/ATCC NSCLC was 99.7%; with COLO 205 colon it was 107%; in the assay on MALME-3M melanoma it was 94.3%; in the assay with RXF 393 renal, 102%; with UACC-257 melanoma, 114%; in the assay with HT29 colon it was 76%. For the same compound, the growth in the assay with U251 CNS was 83.3%; in the assay on SK-MEL-2 melanoma, 85.4%; in the assay with SN12C renal, 103%; in the assay with UO-31 renal, 65.1%; in the assay with CAKI-1 renal, 80.5%; in the assay with A498 renal, 53.1%. Moreover, the growth was 23.1% with HL-60(TB) leukemia; 99.3% in the assay on OVCAR-8 ovarian; 104% in the assay on SK-OV-3 ovarian; 55.2% in the assay with HS 578T breast; 95.6% with T-47D breast; 84.9% with BT-549 breast. For the same compound, in the assay on MDA-MB-435 melanoma, the growth is 20.3%.
Turning to `c1ccc(-c2ccc3ccccc3[o+]2)cc1`, the growth in the assay with A549/ATCC NSCLC is 90.8%; in the assay with COLO 205 colon, 111%; in the assay with MALME-3M melanoma, 101%; in the assay on RXF 393 renal it was 97.4%; in the assay with UACC-257 melanoma, 98%; in the assay with HT29 colon, 89.1%. In addition, the growth was 93.4% in the assay with U251 CNS; 88.8% in the assay with SK-MEL-2 melanoma; 90.2% with SN12C renal; 73.5% with UO-31 renal; 109% in the assay with A498 renal; 89.7% in the assay on HL-60(TB) leukemia. Besides, the growth was 96.6% in the assay with OVCAR-8 ovarian; 90.5% in the assay with OVCAR-4 ovarian; 89.4% in the assay with SK-OV-3 ovarian; 94.1% in the assay on HS 578T breast; 75.6% in the assay with T-47D breast; 101% with MDA-MB-435 melanoma.
Turning to `CNC(=O)Oc1ccccc1`, the growth was 94.9% with A549/ATCC NSCLC; 104% in the assay on COLO 205 colon; 105% in the assay with MALME-3M melanoma; 112% in the assay on RXF 393 renal; 102% in the assay on UACC-257 melanoma; 118% in the assay on HT29 colon. For the same compound, the growth was 108% in the assay with U251 CNS; 118% in the assay on SK-MEL-2 melanoma; 98.8% with UO-31 renal; 113% in the assay on CAKI-1 renal; 120% with A498 renal; 120% with HL-60(TB) leukemia. Moreover, the growth with OVCAR-8 ovarian is 110%; with OVCAR-4 ovarian, 88.7%; in the assay with SK-OV-3 ovarian, 108%; with T-47D breast it was 133%; in the assay on BT-549 breast it was 105%.
